Assay results published in PubChem BioAssay AID720549 (National Center for Advancing Translational Sciences (NCATS), 2013).
Inconclusive results are not listed. Active and inactive are the calls of the source. Calls follow the shape of the dose curve; as a rule, active = well fitted inhibition curve with a large enough effect; inconclusive = small, poorly fitted or top-dose-only effect; inactive = flat fitted curve, though single readings scatter.

biological target: RecQ-like DNA helicase BLM (Homo sapiens) (UniProt P54132); experiment: qHTS for Inhibitors of Bloom's syndrome helicase (BLM): Helicase ATPase Orthogonal Confirmatory Assay for SAR; details: purified BLM helicase ATPase activity assay; series mostly up to 57.1 µM
Sequence (P54132 whole entry, looked up): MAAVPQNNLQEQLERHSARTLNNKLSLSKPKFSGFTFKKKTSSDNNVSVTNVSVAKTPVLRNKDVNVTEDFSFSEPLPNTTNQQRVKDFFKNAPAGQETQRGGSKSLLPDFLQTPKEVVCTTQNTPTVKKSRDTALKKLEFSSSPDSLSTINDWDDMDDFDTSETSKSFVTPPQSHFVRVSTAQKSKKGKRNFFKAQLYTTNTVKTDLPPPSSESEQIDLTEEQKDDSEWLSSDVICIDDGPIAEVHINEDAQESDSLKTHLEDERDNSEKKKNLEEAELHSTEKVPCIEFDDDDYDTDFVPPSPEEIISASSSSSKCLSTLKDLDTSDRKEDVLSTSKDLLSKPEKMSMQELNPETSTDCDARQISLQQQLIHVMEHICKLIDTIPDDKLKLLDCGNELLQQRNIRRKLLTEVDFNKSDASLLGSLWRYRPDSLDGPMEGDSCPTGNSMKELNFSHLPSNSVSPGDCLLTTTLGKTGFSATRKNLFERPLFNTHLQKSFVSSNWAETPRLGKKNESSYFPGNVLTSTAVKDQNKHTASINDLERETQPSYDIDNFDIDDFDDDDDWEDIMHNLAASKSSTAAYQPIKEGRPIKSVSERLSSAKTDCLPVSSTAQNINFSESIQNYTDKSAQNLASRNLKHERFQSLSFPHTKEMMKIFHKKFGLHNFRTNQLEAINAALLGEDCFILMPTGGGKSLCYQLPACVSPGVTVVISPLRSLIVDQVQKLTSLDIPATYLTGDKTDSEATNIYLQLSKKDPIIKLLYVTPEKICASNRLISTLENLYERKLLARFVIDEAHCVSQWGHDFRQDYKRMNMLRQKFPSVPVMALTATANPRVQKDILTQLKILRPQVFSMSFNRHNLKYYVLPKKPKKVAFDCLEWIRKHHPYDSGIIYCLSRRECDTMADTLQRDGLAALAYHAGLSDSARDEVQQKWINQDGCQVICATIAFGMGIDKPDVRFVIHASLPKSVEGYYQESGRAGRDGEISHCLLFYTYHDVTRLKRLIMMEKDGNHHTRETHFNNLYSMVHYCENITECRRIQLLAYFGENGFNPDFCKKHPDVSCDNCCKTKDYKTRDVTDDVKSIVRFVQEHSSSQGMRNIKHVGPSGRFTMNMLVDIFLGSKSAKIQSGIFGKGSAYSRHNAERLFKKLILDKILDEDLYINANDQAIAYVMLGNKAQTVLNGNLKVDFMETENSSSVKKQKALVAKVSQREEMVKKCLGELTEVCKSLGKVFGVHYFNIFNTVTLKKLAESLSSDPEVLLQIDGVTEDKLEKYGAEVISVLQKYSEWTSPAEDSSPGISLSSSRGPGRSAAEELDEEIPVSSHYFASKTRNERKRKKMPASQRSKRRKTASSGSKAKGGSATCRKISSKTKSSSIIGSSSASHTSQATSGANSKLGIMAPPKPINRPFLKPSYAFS
Outline: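 Purified BLM (2 nM) in Tris-HCl pH 8.0 with MgCl2, DTT, Tween-20, preincubated 15 min with compound. Reaction with 200 nM ssDNA and 100 uM ATP ran 15 min; ADP-Glo luminescence, four-parameter Hill fit.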

Potency, inactive:
O=C(Nc1ccc(Cl)c([N+](=O)[O-])c1)Nc1nnc(-c2ccc(F)cc2)s1
Cc1cc(C)c(-c2nnc(NC(=O)Nc3ccc4ccccc4c3)s2)c(C)c1
COc1ccccc1CNC(=O)Nc1nnc(-c2ccncc2)s1
O=C(Nc1ccc(-c2nc3ccccc3[nH]2)cc1)Nc1ccc2c(c1)CCCO2
O=C(Nc1ccc2ccccc2c1)Nc1nnc(-c2ccc(Cl)cc2)s1
S=C(Nc1ccc(Cl)c(Cl)c1)Nc1nnc(-c2ccncc2)o1
O=C(Nc1ccc(F)c(C(F)(F)F)c1)Nc1nnc(-c2ccncc2)s1
O=C(Nc1ccc2c(c1)OCCO2)Nc1nnc(-c2ccncc2)s1
O=S(=O)(Cc1ccc(Cl)c(Cl)c1)Nc1nnc(-c2ccncc2)s1
COc1ccc(-c2nnc(NC(=O)Nc3ccc4ccccc4c3)s2)cc1OC
O=C(Nc1cccc(C(=O)O)c1)Nc1nnc(-c2ccncc2)s1
Cc1ccccc1-c1nnc(NC(=O)Nc2ccc3ccccc3c2)s1
O=c1c(Nc2ccc(F)c(C(F)(F)F)c2)c(Nc2nnc(-c3ccncc3)s2)c1=O
Cc1cc(Nc2c(Nc3nnc(-c4ccncc4)s3)c(=O)c2=O)ccc1Cl
Cc1cc(NC(=O)Nc2nnc(-c3ccncc3)s2)ccc1F
O=C(Nc1ccc2sccc2c1)Nc1nnc(-c2cccnc2)s1
COc1ccc(NC(=O)Nc2ccc(-c3nc4ccccc4[nH]3)cc2)cc1OC
O=C(Nc1ccc2ccccc2c1)Nc1nnc(-c2ccc(O)cc2)s1
O=C(Nc1nnc(-c2ccncc2)s1)Nc1ccc(Cl)c2ccccc12

Potency, active:
O=C(Cc1ccc2ccccc2c1)Nc1nnc(-c2ccncc2)s1 16.2 µM
Cc1cc(NC(=O)Nc2nnc(-c3ccncc3)s2)ccc1C#N 1.29 µM
O=C(Nc1ccc2sccc2c1)Nc1nnc(-c2ccncc2)s1 7.25 µM
O=C(Nc1ccc(-n2ccnc2)c(F)c1)Nc1nnc(-c2ccncc2)s1 14.5 µM
O=C(Nc1ccc(Cl)nc1)Nc1nnc(-c2ccncc2)s1 1.62 µM
